According to PubChem BioAssay AID2061318 (National Center for Advancing Translational Sciences (NCATS), 2025):
Records with an inconclusive call do not appear. Calls of active or inactive are those of the source. Calls follow the shape of the dose curve; as a rule, active = well fitted inhibition curve with a large enough effect; inconclusive = small, poorly fitted or top-dose-only effect; inactive = flat fitted curve, though single readings scatter.

Test: Identification of antibody-drug conjugate (ADC) payloads which are substrates of ATP-binding cassette drug efflux transporters: ABCB1-HEK293-MDR-19 cell line
Conditions: HEK293 ABCB1 (MDR-19) viability, CellTiter-Glo, 48 h
Description: Antibody-drug conjugates (ADCs) feature an antibody recognizing a specific protein joined to a potent toxic payload. Numerous antibody-drug conjugates have received FDA approval; however, clinical resistance arises. Resistance mechanisms include decreased expression or mutation of the antibody target, impaired payload release, or increased expression of ATP-binding cassette (ABC) efflux transporters associated with multidrug resistance. We therefore sought to characterize the interaction of ABC multidrug transporters with ADC payloads. We performed a high-throughput screen with 27 common ADC payloads using cells lines expressing ABC transporters P-glycoprotein (P-gp, encoded by ABCB1) or ABCG2 (encoded by ABCG2). Confirmatory assays were also performed using cells transfected to express P-gp, ABCG2, or MRP1 (encoded by ABCC1). Several commonly used ADC payloads were substrates of P-gp, including calicheamicin gamma1, monomethyl auristatin E, DM1, and DM4. All the pyrrolobenzodiazepines tested - SJG136, SGD-1882, SG2057, and SG3199 - were substrates of P-gp, ABCG2, and MRP1. […] These findings highlight the risk of transporter-mediated resistance with certain ADC payloads and underscore the importance of selecting payloads that evade ABC transporter recognition in future ADC development.
HEK-293 cells were transfected with empty vector (pcDNA) or vector containing the human ABCB1 (MDR-19), ABCG2 (R-5), or ABCC1 gene (MRP1) and were maintained in EMEM with 2 mg/mL G418 added to maintain transporter expression. The HeLa derivative KB-3-1 and the P-gp overexpressing KB-8-5-11 subline were maintained in DMEM; KB-8-5-11 additionally received 100 ng/mL colchicine. H460 parental cells were obtained from the Division of Cancer Treatment and Diagnosis Tumor Repository, National Cancer Institute at Frederick, MD and were cultured in RPMI. The ABCG2 expressing subline H460 MX20 was generated by selecting H460 cells in 20 nM mitoxantrone. Media in all cases was supplemented with 10% FBS and 1% penicillin-streptomycin. We explored 27 common ADC payloads, in two orthogonal, paired cell line sets-a drug selected and transfected set for each transporter--to identify substrates of the ABC transporters P-gp and ABCG2. Compounds were sourced from Levena Biopharma (San Diego, CA), Selleck Chem (Houston, TX), ChemieTek (Indianapolis, IN), or Microsource Discovery Systems (Gaylordsville, CT). Screening was performed as previously described. Briefly, cells were plated at a density of 500 cells/well in 1536 well plates with compounds added using a 1536-head pin tool (Kalypsys, San Diego CA). Cells were incubated with cytotoxic drugs and processed with CellTiter Glo reagent (Promega, Madison, WI) to determine viability after 48 hours. P-gp substrates were identified by comparing compound activity between paired sets of low-expressing (sensitive) and over-expressing (resistant) cell lines.

| Structure (SMILES) | Potency |
| --- | --- |
| COc1cc2cc(c1Cl)N(C)C(=O)C[C@H](OC(=O)C(C)C)[C@]1(C)O[C@H]1[C@H](C)[C@@H]1C[C@@](O)(NC(=O)O1)[C@H](OC)C=CC=C(C)C2 | 14.9 nM (active) |
| COc1cc2cc(C(=O)N3C[C@@H](CCl)c4c3cc(O)c3ccccc43)[nH]c2c(OC)c1OC | 1.2 nM (active) |
| CC[C@H](C)[C@@H]([C@@H](CC(=O)N1CCC[C@H]1[C@H](OC)[C@@H](C)C(=O)N[C@H](C)[C@@H](O)c1ccccc1)OC)N(C)C(=O)[C@@H](NC(=O)[C@H](C(C)C)N(C)C)C(C)C | 66.6 nM (active) |
| COc1cccc2c1C(=O)c1c(O)c3c(c(O)c1C2=O)C[C@@](O)(C(=O)CO)CC3OC1CC(N2CCOC(OC)C2)C(O)C(C)O1 (stereo partly specified) | 1.7 nM (active) |
| COc1cc2cc(c1Cl)N(C)C(=O)C[C@H](OC(=O)[C@H](C)N(C)C(=O)CCS)[C@]1(C)OC1[C@H](C)C1C[C@@](O)(NC(=O)O1)[C@H](OC)/C=C/C=C(\C)C2 (stereo partly specified) | 298 nM (active) |
| CC[C@@]1(O)C(=O)OCc2c1cc1n(c2=O)Cc2cc3ccccc3nc2-1 | 13.3 nM (active) |
